U2OS ROS induce: cancer cell ROS induction; U2OS ROS induction, H2DCF-DA fluorescence; ROS induction (% of piperlongumine), % at 10 µM; hit rate 2% among 46,000; AID 624156; in the data active = ROS induction above about 79%, passing the limit was not always enough;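 note: 0% = DMSO vehicle median and 100% = reference compound median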
YB-1 expr inh: YB-1 expression inhibition; delta delta Cp (YB-1 minus CDIP) (no concentration beside the values); hit rate 0.37% among 30,000; U2OS, qRT-PCR YB-1 vs CDIP delta delta Cp, 16 h; hits give high values; zero = DMSO, each unit about twofold;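 active = delta delta Cp rounded down to an integer at or above 3, about 3 SD of DMSO wells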;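 note: higher means less YB-1 transcript or more CDIP transcript relative to DMSO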
* marks the source's active call; other numbers are inactive results; nt = no result given. This is a sample that favours compounds with a hit; in the whole collection about 2.1% have one here.

SMILES | U2OS ROS induce | YB-1 expr inh
COc1ccc(CN(C)C[C@H]2Oc3ccc(NS(=O)(=O)c4c(C)noc4C)cc3CC(=O)N([C@@H](C)CO)C[C@@H]2C)cc1 | -10 | -0.3
O=C1c2ccccc2C(=O)N1CN1CCCCC1 | -12 | nt
C[C@H]1CN([C@@H](C)CO)C(=O)c2cc(NS(C)(=O)=O)ccc2O[C@H]1CN(C)C(=O)Nc1ccc(F)cc1 | -4 | -0.19
C[C@@H]1CCCCO[C@H](CN(C)C)[C@@H](C)CN([C@H](C)CO)C(=O)c2cc(NC(=O)Nc3ccc(C(F)(F)F)cc3)ccc2O1 | 4 | 0.26
OCc1noc(-c2ccc(Cl)c(Cl)c2)n1 | 2 | -0.045
C=C1C(=O)OC2C3=C(C)C(=O)CC3C(C)CC(O)C12 (centres undefined) | 72 | 0.48
COCCCNC(=O)[C@@]1(Cc2ccccc2N=[N+]=[N-])N=C(c2ccc(OCCCO)cc2)O[C@H]1c1ccccc1 | -7 | -0.67
C[C@@H]1CN([C@H](C)CO)C(=O)Cc2cc(NC(=O)CCN3CCOCC3)ccc2O[C@@H]1CN(C)C | 126* | -0.21
CN(C)CCCN1C(=O)[C@@]2(Cc3ccccc31)c1ccccc1C(=O)N(C1CCCCC1)[C@H]2c1ccc(CO)cc1 | 10 | -0.81
C[C@H](CO)N1C[C@H](C)[C@H](CN(C)S(=O)(=O)c2ccccc2)Oc2c(NC(=O)c3ccc(-c4nccs4)cc3)cccc2C1=O | 11 | 0.7
C[C@H]1CN([C@@H](C)CO)C(=O)c2cccc(NC(=O)NC3CCCCC3)c2O[C@H]1CN(C)Cc1ccc(C(=O)O)cc1 | -6 | 0.013
O=[N+]([O-])c1ccccc1-c1ccc(-c2nn3c(-c4ccccc4)nnc3s2)o1 | 174* | nt
CC(C)NC(=O)N(C)C[C@H]1Oc2c(NC(=O)Nc3ccc(F)cc3)cccc2C(=O)N([C@@H](C)CO)C[C@H]1C | -14 | 4.3*
COc1ccc(NC(=O)CN(C)S(=O)(=O)c2ccc(C)cc2)cc1 | -7 | nt
C[C@H]1CN([C@@H](C)CO)C(=O)c2cc(NC(=O)Nc3ccccc3)ccc2O[C@@H]1CN(C)S(=O)(=O)c1cccs1 | -10 | 0.3
O=C1CC(C2CCCO2)C(=O)N1c1cccc(C(F)(F)F)c1 (centres undefined) | 5 | 5.8*
Cc1ccc(S(=O)(=O)/N=C(/c2ccccc2)N(C)c2ccc(O)cc2)cc1 | -6 | nt
C[N+]1(C)CCCC(OC(=O)C(O)(c2ccccc2)c2ccccc2)C1 (centres undefined) | -11 | 8.9*
CCOc1cc(/C=C2/SC(=N)N(c3nccs3)C2=O)ccc1OCCN1CCOCC1 | 96* | -0.16
C[C@H]1CN([C@@H](C)CO)C(=O)c2cccc(NC(=O)NC3CCCCC3)c2O[C@H]1CN(C)Cc1ccc(-c2ccccc2)cc1 | 12 | -0.2
O=C1O[C@H](c2ccccc2)[C@H](c2ccccc2)N2[C@H]1[C@@H](C(=O)N1CCCCCCC1)[C@]1(C(=O)Nc3ccccc31)[C@H]2c1ccccc1OCCO | 48 | -0.39
COCCOC(=O)N1C(=O)[C@@]2(c3cc(C#CC4=CCCCC4)ccc31)[C@H](C(=O)N1CCN(c3ncccn3)CC1)[C@H]1C(=O)O[C@H](c3ccccc3)[C@H](c3ccccc3)N1[C@@H]2c1ccccc1OCCO | 128* | -0.5
C[C@@H]1CCCCO[C@H](CN(C)CC2CCCCC2)[C@@H](C)CN([C@H](C)CO)C(=O)c2cc(NC(=O)Nc3ccc(C(F)(F)F)cc3)ccc2O1 | 95* | -0.26
COc1ccc(S(=O)(=O)Nc2cccc3c2O[C@@H](CN(C)Cc2ccc(Oc4ccccc4)cc2)[C@H](C)CN([C@@H](C)CO)C3=O)cc1 | 35 | -0.0056
CC(C(=O)N1CCN(C)CC1)N(c1ccccc1)S(C)(=O)=O (centres undefined) | -13 | nt
SMILES | U2OS ROS induce | YB-1 expr inh
COc1ccc2c(c1OC)C(=O)N1c3ccccc3N=C(c3ccc(Br)cc3)CC21 (centres undefined) | 57 | 9.6*
CC1(CO)CC(=O)CC2(C)C3=C(CCC12)C(=O)OC3 (centres undefined) | -2 | -0.53
Cc1sc2ncn(CC(=O)Nc3ccc(Oc4ccccc4)cc3)c(=O)c2c1C | 17 | nt
C[C@H]1CN([C@@H](C)CO)C(=O)Cc2cc(NS(=O)(=O)c3cn(C)cn3)ccc2O[C@H]1CN(C)C(=O)Nc1ccccc1 | -4 | -0.39
C[C@@H]1CN([C@H](C)CO)C(=O)c2cccc(NS(=O)(=O)c3ccc(Cl)cc3)c2O[C@@H]1CN(C)Cc1ccc(C(F)(F)F)cc1 | 29 | -0.68
CCOC(=O)c1nnn2c1nc(Sc1nc3ccccc3o1)c1ccccc12 | 108* | -0.17
Nc1nc(SCC(=O)NCC2CCCO2)[nH]c(=O)c1-c1ccccc1 (centres undefined) | 4 | nt
Cc1noc(C)c1S(=O)(=O)Nc1ccc2c(c1)C(=O)N([C@@H](C)CO)C[C@@H](C)[C@@H](CN(C)Cc1ccncc1)O2 | -11 | 0.28
CCOC(=O)c1cnn(C(=O)c2c(C)nc3ccccn23)c1N | 29 | nt
CCOC(=O)c1cnc2c(C)cc(C)cc2c1Nc1ccc(S(=O)(=O)Nc2ncccn2)cc1 | 17 | nt
COc1ccc(-c2cc(-c3cccs3)nc(SC(C(=O)O)c3ccccc3)c2C#N)cc1 (centres undefined) | 149* | nt
C[C@@H]1CN([C@@H](C)CO)C(=O)Cc2cc(NC(=O)NC3CCCCC3)ccc2O[C@@H]1CN(C)Cc1ccccc1 | 28 | 0.27
C[C@H](CO)N1C[C@H](C)[C@H](CN(C)C(=O)Nc2ccc(C(F)(F)F)cc2)Oc2ccc(NC(=O)Nc3cccc4ccccc34)cc2CC1=O | 2 | 0.089
C[C@H]1CN([C@@H](C)CO)C(=O)c2cc(N(C)C)ccc2O[C@H]1CN(C)S(=O)(=O)c1cn(C)cn1 | 7 | -0.22
CS(=O)(=O)Nc1ccc(S(=O)(=O)NCC2CCCO2)cc1 (centres undefined) | 96* | nt
C[C@H]1CN([C@@H](C)CO)C(=O)Cc2cc(NS(=O)(=O)c3cn(C)cn3)ccc2O[C@H]1CN(C)S(=O)(=O)c1cn(C)cn1 | -5 | -0.11
COc1ccc([Si](C)(C)[C@@H]2[C@@H](CCn3cc([C@H](O)c4ccccc4)nn3)O[C@]3(C(=O)N(Cc4cccc(N5CCOC5=O)c4)c4ccccc43)[C@H]2C)cc1 | 116* | -0.068
COc1ccc(CN(C)C[C@@H]2Oc3ccc(NC(=O)Nc4ccc(C(F)(F)F)cc4)cc3CC(=O)N([C@H](C)CO)C[C@@H]2C)cc1 | 6 | 9.7*
